Reference: PubChem BioAssay (NCI)
The panel holds about 79,000 compounds, 15% with a hit somewhere; the sample as a whole holds those more often. Cut-off read from the data, not from the text of the source: active = growth inhibition above about 70%; inactive = the rest.

Experiments:
[1] = NCI Yeast Anticancer Drug Screen. Data for the rad50 strain (AID 155);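 note: 0% = growth of vehicle-only cultures of the same strain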; conditions: S. cerevisiae rad50 strain growth inhibition; at 50.0 µM; hits give high values
In short: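 A DNA repair-deficient yeast mutant serves as the test organism; compound-induced growth inhibition is calculated against vehicle-treated cells.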

[2] = NCI Yeast Anticancer Drug Screen. Data for the mec2-1 strain (AID 157); conditions: S. cerevisiae mec2-1 strain, at 50.0 µM, hits give high values
In short: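 Yeast mec2-1 mutant treated with compound. Readout: growth inhibition vs vehicle controls.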

[3] = NCI Yeast Anticancer Drug Screen. Data for the sgs1 mgt1 strain (AID 161);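 note: 0% = growth of cultures given vehicle only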; conditions: S. cerevisiae sgs1 mgt1 strain, at 50.0 µM, hits give high values
In short: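 Genetically altered yeast, compound exposure, growth inhibition relative to vehicle.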

[4] = NCI Yeast Anticancer Drug Screen. Data for the cln2 rad14 strain (AID 165);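 note: 0% = growth equal to vehicle treated cultures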; conditions: S. cerevisiae cln2 rad14 strain, at 50.0 µM, hits give high values
In short: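 cln2 rad14 yeast strain; compound exposure; growth inhibition read vs vehicle controls.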

[5] = NCI Yeast Anticancer Drug Screen. Data for the bub3 strain (AID 167); conditions: S. cerevisiae bub3 mutant strain, at 50.0 µM, hits give high values
In short: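 Inhibition values come from growth of compound-treated mutant yeast normalised to vehicle-treated controls.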

[6] = NCI Yeast Anticancer Drug Screen. Data for the mlh1 rad18 strain (AID 175); conditions: S. cerevisiae mlh1 rad18 strain growth inhibition; at 50.0 µM; hits give high values
In short: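 Yeast w/ defined DNA-repair lesions; compound exposure; growth vs vehicle controls → % inhibition.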

Measured: growth inhibition

CC(=O)NC(C(=O)NC(CSCc1ccccc1)C(=O)O)=C(C)C (stereo unspecified)
inactive: [1] -2.05% | [2] -13.5% | [3] 8.9% | [4] 3.1% | [5] -36.4% | [6] -11.3%

CN(C)CCC(c1ccccc1)C(CO)c1ccccc1 (stereo unspecified)
inactive: [1] -24.6% | [2] 8.75% | [3] 9.9% | [4] 7.65% | [5] -2.1% | [6] 12.7%

O=c1cc2n(c(=O)n1Cc1ccccc1)CCC2
inactive: [1] 10.9% | [2] 4.25% | [3] 1.55% | [4] 1.5% | [5] -3.9% | [6] -6%

C=CCOc1c(C)cc(C(N)=O)cc1C
inactive: [1] 4.45% | [2] -6.85% | [3] 24.6% | [4] 18.9% | [5] 5.45% | [6] 51.4%

CC1(CCl)C(=O)C=Cc2ccccc21 (stereo unspecified)
inactive: [1] 6.45% | [2] 0.7% | [3] -5.1% | [4] -6.8% | [5] 5.3% | [6] -3.45%

CCC(=O)c1ccc(OC(C)=O)cc1
inactive: [1] 36% | [2] -4.75% | [3] -4.85% | [4] -23.4% | [5] 5.7% | [6] 4.65%

CCOC(=O)CC(=O)c1ccccc1SC
inactive: [1] 13.2% | [2] -1.55% | [3] -6.1% | [4] 4.4% | [5] -1.45% | [6] 17.4%

COc1ccc2cc(C(=O)Nc3ccc(O)c(C(=O)O)c3)ccc2c1OC
inactive: [1] -2.2% | [2] 0.5% | [3] -7.6% | [4] -10.6% | [5] 2.95% | [6] -22.6%

Cc1cc2ccccc2c[n+]1CC(O)CBr (stereo unspecified)
inactive: [1] -5.45% | [2] 7.05% | [3] 11.3% | [4] -36.8% | [5] -11.4% | [6] 5.9%

N=c1c2ncn(C3OC(COP(=O)(O)O)C(O)C3O)c2ncn1O (stereo unspecified)
inactive: [1] 12.7% | [2] 0% | [3] -6.6% | [4] -18% | [5] -9.6% | [6] 1.15%

N#C/C(=C/c1cccc2ccccc12)C(=O)c1ccccc1
inactive: [1] 36.9% | [2] -2.75% | [3] 3.6% | [4] 26.9% | [5] -3.75% | [6] -5.5%

C/C(N=NC(=S)N(C)C)=C1\C=CC=CN1O
inactive: [1] -0.25% | [2] 11.8% | [3] 8.1% | [4] 55.6% | [5] 23.1% | [6] 38.9%

N#Cc1c(N)ncn1C1OC(CO)C(O)C1O (stereo unspecified)
inactive: [1] -17.6% | [2] -7.6% | [3] -20.9% | [4] -16.3% | [5] 0.15% | [6] -13.3%

CCC(Nc1ncnc2nc[nH]c12)C(=O)O (stereo unspecified)
inactive: [1] -7.5% | [2] -14.2% | [3] -17.4% | [4] -20.4% | [5] -23.6% | [6] 14%

NC(=O)C(C(N)=O)c1ccnc2ccccc12
inactive: [1] 8.6% | [2] -2.65% | [3] -16% | [4] -16.8% | [5] -2.1% | [6] 10.9%

COCC(Cl)/C(N)=N\S(=O)(=O)c1ccc(Cl)cc1 (stereo unspecified)
inactive: [1] 5.8% | [2] -17.4% | [3] 15.2% | [4] 14.8% | [5] 26.2% | [6] 4.95%

C=CC(C)(C)/C=C/C=O
inactive: [1] -18.8% | [2] -15.1% | [3] -12.1% | [4] 5.65% | [5] 24.6% | [6] -32.1%

O=C(Nc1ccccn1)c1ccc([N+](=O)[O-])cc1
inactive: [1] 33% | [2] 7.95% | [3] 15.4% | [4] 5.45% | [5] -1.8% | [6] -2.4%

c1ccc2c(c1)CCC/C2=N\OCC1CO1 (stereo unspecified)
inactive: [1] -7.5% | [2] -28.4% | [3] -35.2% | [4] -3.1% | [5] -33.1% | [6] 7.05%

CCCC(C)C(SC(CC)C(N)=O)C(=O)O (stereo unspecified)
inactive: [1] -3.5% | [2] -5.15% | [3] 5.1% | [4] -12.8% | [5] 10.5% | [6] -9.15%

O=c1oc(-c2cccc(C[n+]3ccccc3)c2)nc2cc(Cl)ccc12
inactive: [1] -14.9% | [2] -6.8% | [3] -11.4% | [4] -0.45% | [5] -7.1% | [6] -4.75%

O=C(Nc1cc(NC(=O)n2nnc3ccccc32)c(Br)cc1Br)n1nnc2ccccc21
inactive: [1] 51.4% | [2] 25% | [3] 27.2% | [4] 24.2% | [5] 2.15% | [6] 27.8%

CC(=O)Nc1c(C(=N)C#N)ncn1CCO
inactive: [1] 2.3% | [2] 10.2% | [3] 8.35% | [4] 11.2% | [5] -3.65% | [6] 5.5%

Cc1ccc(S(=O)(=O)CCCCS(=O)(=O)c2ccc(C)cc2)cc1
inactive: [1] 1.8% | [2] 4.35% | [3] -7.1% | [4] -62.4% | [5] -27.2% | [6] 2.3%

C=CCc1ccc(OC(=O)Nc2ccccc2)c(OC)c1
inactive: [1] 55.9% | [2] 25.2% | [3] 31.4% | [4] 13.9% | [5] 33.5% | [6] 23.4%

CC(=O)OCC1OC(Nc2[nH]c(=O)n(C)c(=O)c2-c2csc(N)n2)C(OC(C)=O)C(OC(C)=O)C1OC(C)=O (stereo unspecified)
inactive: [1] -12.8% | [2] -25.6% | [3] -32.9% | [4] 27.4% | [5] -8.9% | [6] -8.6%

CCCC(=O)CC(C)C(=O)C(=O)NC12CC3CC(CC(C3)C1)C2 (stereo unspecified)
inactive: [1] 14.6% | [2] 8.35% | [3] 13.4% | [4] 20.2% | [5] 4.4% | [6] 30.3%

COc1ccc(Br)c(C=O)c1NC(C)=O
inactive: [1] 22.7% | [2] 11.4% | [3] 38.1% | [4] -1.3% | [5] -8.25% | [6] -4.1%

COC(=O)C1OC(Sc2ncnc3nc[nH]c23)C(O)C(O)C1O (stereo unspecified)
inactive: [1] 3.15% | [2] 1.6% | [3] -0.85% | [4] 17.4% | [5] 7.3% | [6] 4.9%

CCCCCCCCCc1cc(-c2ccc(C=O)s2)sc1-c1ccc(C=O)s1
inactive: [1] 8.8% | [2] -4.5% | [3] -8.8% | [4] -3.6% | [5] -12.9% | [6] 0.4%

CCCCCCCCC(=O)c1c(OC)oc(C=O)cc1=O
inactive: [1] -0.5% | [2] -22.8% | [3] 31.8% | [4] 26.2% | [5] -19.6% | [6] 4%

N#CC1CCCCC(=O)N1 (stereo unspecified)
inactive: [1] 3.55% | [2] 2.2% | [3] -2.05% | [4] -3.6% | [5] -1.2% | [6] -1.55%

NC(=S)c1ccc[n+](Cc2c(Cl)cccc2Cl)c1
inactive: [1] 11.9% | [2] 3.6% | [3] -0.8% | [4] -13.3% | [5] -0.15% | [6] -4.4%

CC(C)CC(=O)CC(=O)C(C)(C)C.CC(C)CC(=O)CC(=O)C(C)(C)C.CC(C)CC(=O)CC(=O)C(C)(C)C.CC(C)CC(=O)CC(=O)C(C)(C)C.[Ce]
inactive: [1] 3% | [2] 19% | [3] 55.4% | [4] -16.1% | [5] 2.6% | [6] 47.1%

CS(=O)(=O)OC[C@@H]1C2CCC(C2)[C@@H]1COS(C)(=O)=O
inactive: [1] -8.45% | [2] -12.8% | [3] 1.5% | [4] -52.8% | [5] -3.5% | [6] -14.2%

Cc1ccc(S/C=C/Sc2ccc(C)cc2)cc1
inactive: [1] 15.1% | [2] 8.15% | [3] 3.55% | [4] -14.6% | [5] 22.9% | [6] 36%

CNC1C(CO)OC(n2cnc3c(=O)[nH]cnc32)C1O (stereo unspecified)
inactive: [1] 12.2% | [2] -6.45% | [3] -11.4% | [4] -9.1% | [5] -9.2% | [6] 13.6%

O=[N+]([O-])c1ccc2c(Cl)[nH]nc2c1
inactive: [1] 35.1% | [2] 27.6% | [3] 29.8% | [4] 30.8% | [5] 39% | [6] 23.9%

CCN(CC)CC(O)c1ccc2c(ccc3ccccc32)c1 (stereo unspecified)
inactive: [1] 12.5% | [2] -5% | [3] 9.2% | [4] -32% | [5] -3.45% | [6] 12%

Nc1nc2c(nnn2-c2ccc(Cl)cc2)c(=O)[nH]1
inactive: [1] -4.3% | [2] -4.15% | [3] -5.85% | [4] -25.1% | [5] -0.5% | [6] -6.25%

CC(C)(O)C#Cc1ccccc1
inactive: [1] -0.85% | [2] -8.2% | [3] -0.95% | [4] -24.8% | [5] -9.5% | [6] 11.1%
